Inconclusive results are not listed. Calls of active or inactive are those of the source. Unless noted, calls follow the shape of the dose curve; as a rule, active = well fitted curve in the direction sought with a large enough effect in the repeat runs; inconclusive = weak or mixed curves; inactive = no such curve, though single readings can be large; an effect the other way counts as inactive or inconclusive.
Key:
[1] = qHTS assay to identify small molecule agonists of the peroxisome proliferator-activated receptor delta (PPARd) signaling pathway - cell viability counter screen (AID 743211); also: % is scaled to controls: 0 for no effect and ±100 for the full control effect; nearly all actives have a fitted effect of over 55% in size
Method in brief: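 HEK293H PPARd-bla, 3000 cells/well; 5 h preincubation 37C/5% CO2; cpd in DMSO, 17 h 37C; B/G FRET substrate 2 h RT; CellTiter-Glo 30 min RT, luminescence.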

[2] = biological target: Peroxisome proliferator-activated receptor delta (Homo sapiens) (UniProt Q03181); assay: qHTS assay to identify small molecule agonists of the peroxisome proliferator-activated receptor delta (PPARd) signaling pathway (AID 743212; calls by dose curve; also: % is scaled to controls: 0 for no effect and ±100 for the full control effect)
Method in brief: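 Read-out: beta-lactamase FRET fluorescence after 2 h room-temperature incubation with LiveBLAzer B/G substrate. Cells were HEK293H carrying a UAS-bla reporter for PPARd, treated at 37 C with DMSO-dissolved compounds.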

[3] = biological target: Peroxisome proliferator-activated receptor delta (Homo sapiens) (UniProt Q03181); assay: qHTS assay to identify small molecule antagonists of the peroxisome proliferator-activated receptor delta (PPARd) signaling pathway (AID 743215; active = well fitted inhibition curve with a large enough effect in the signal ratio in the repeat runs, not every such curve was filed as active; the % refers to the signal ratio;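 also: cells stimulated with agonist L165041 at 300 nM final during compound exposure; series mostly up to about 62 µM; % is scaled to controls: 0 for no effect and ±100 for the full control effect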)
Method in brief: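 Plated HEK293H PPARd-bla cells rested 5 h at 37 C and 5% CO2. Compound, then agonist L165041 at 300 nM final, was added; 17 h at 37 C followed. Substrate loading, 2 h room temperature, fluorescence measured.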

[4] = qHTS assay to identify small molecule agonists of the farnesoid-X-receptor (FXR) signaling pathway - cell viability counter screen (AID 743218); also: % is scaled to controls: 0 for no effect and ±100 for the full control effect; nearly all actives have a fitted effect of over 45% in size
Method in brief: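 Viability of FXR-bla HEK 293T cells is measured by ATP-based CellTiter-Glo luminescence following 16 h compound treatment at 37 C and a prior 2 h room-temperature beta-lactamase substrate step.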

[5] = qHTS assay to identify small molecule antagonists of the farnesoid-X-receptor (FXR) signaling pathway - cell viability counter screen (AID 743221; active = well fitted cell-killing curve with a large enough effect in the repeat runs, not every such curve was filed as active; also: % is scaled to controls: 0 for no effect and ±100 for the full control effect; nearly all actives have a fitted effect of over 50% in size)
Method in brief: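 Luminescence from CellTiter-Glo measures cytotoxicity in GeneBLAzer FXR-UAS-bla HEK 293T cells. Cells were exposed to compounds with 50 uM chenodeoxycholic acid (final) for 16 h at 37 C, in wells also used for the reporter readout.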

[6] = biological target: Vitamin D3 receptor (Homo sapiens) (UniProt P11473); assay: qHTS assay to identify small molecule agonists of the vitamin D receptor (VDR) signaling pathway (AID 743222; calls by dose curve; also: % is scaled to controls: 0 for no effect and ±100 for the full control effect)
Method in brief: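 Fluorescence from cleaved LiveBLAzer B/G FRET substrate served as readout. VDR-bla cells had been treated 16 h at 37C with test compounds in DMSO, following a 4 h settling period, and substrate was loaded for 2 h at RT.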

[7] = biological target: Vitamin D3 receptor (Homo sapiens) (UniProt P11473); assay: qHTS assay to identify small molecule antagonists of the vitamin D receptor (VDR) signaling pathway (AID 743223; active = well fitted inhibition curve with a large enough effect in the signal ratio in the repeat runs, not every such curve was filed as active; the % refers to the signal ratio; also: % is scaled to controls: 0 for no effect and ±100 for the full control effect)
Method in brief: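 Antagonist mode uses 1alpha,25-dihydroxyvitamin D3 at 3 nM final as stimulus. VDR-bla cells receive compounds in DMSO, incubate 16 h at 37C, then a beta-lactamase FRET substrate for 2 h at room temperature before fluorescence measurement.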

[8] = qHTS assay to identify small molecule agonists of the vitamin D receptor (VDR) signaling pathway - cell viability counter screen (AID 743224); also: series mostly up to about 63 µM; % is scaled to controls: 0 for no effect and ±100 for the full control effect; nearly all actives have a fitted effect of over 50% in size
Method in brief: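 Compounds were pin-transferred onto VDR-bla cells plated 4 h earlier; following 16 h incubation at 37C, cell viability was quantified by CellTiter-Glo luminescence after 30 min at room temperature.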

[9] = qHTS assay to identify small molecule antagonists of the vitamin D receptor (VDR) signaling pathway - cell viability counter screen (AID 743225); also: % is scaled to controls: 0 for no effect and ±100 for the full control effect; nearly all actives have a fitted effect of over 50% in size
Method in brief: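 Read-out: CellTiter-Glo luminescence measured 30 min after reagent addition at room temperature. Cells were VDR-bla HEK 293T exposed 16 h at 37C, 5% CO2, to compound with 3 nM final calcitriol agonist.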

[10] = qHTS assay to identify small molecule agonists of the NFkB signaling pathway (AID 1159509; active = well fitted curve in the direction sought with a large enough effect in the signal ratio in the repeat runs, not every such curve was filed as active; the % refers to the signal ratio)
Method in brief: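 Readout: FRET fluorescence, 405 nm excitation, 460/530 nm emission; beta-lactamase expression disrupts FRET. Cells: ME-180 stably carrying NF-kB-driven bla reporter. Compound exposure 5 hr, 37 C, 5% CO2.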

[11] = qHTS assay to identify small molecule agonists of the NFkB signaling pathway - cell viability counter screen (AID 1159515; calls by dose curve; also: series mostly up to about 61 µM; % is scaled to controls: 0 for no effect and ±100 for the full control effect; nearly all actives have a fitted effect of over 55% in size)
Method in brief: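 Parallel cytotoxicity counter screen in ME-180 cells carrying an NFkB-response-element beta-lactamase reporter, 2,000 cells/well. Compound exposure lasted 5 hr at 37 C, 5% CO2. Cell viability was quantified by CellTiter-Glo luminescence.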

[12] = qHTS assay to identify small molecule agonists of the endoplasmic reticulum stress response signaling pathway (AID 1159516; active = well fitted activation curve with a large enough effect in the signal ratio in the repeat runs, not every such curve was filed as active; the % refers to the signal ratio; also: % is scaled to controls: 0 for no effect and ±100 for the full control effect)
Method in brief: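 Using a HeLa line with an ESRE-driven beta-lactamase gene, agonist activity was measured by FRET substrate fluorescence (460 and 530 nm emission) after cells were treated with compounds for 5 hr at 37 C and 5% CO2.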

[13] = qHTS assay to identify small molecule agonists of the endoplasmic reticulum stress response signaling pathway - cell viability counter screen (AID 1159517; calls by dose curve;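 also: HeLa cells carrying an ER stress response element beta-lactamase reporter; series mostly up to about 61 µM; % is scaled to controls: 0 for no effect and ±100 for the full control effect; nearly all actives have a fitted effect of over 50% in size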)
Method in brief: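 Steps: seed 1,500 ESRE-bla HeLa cells per well; incubate overnight at 37 C, 5% CO2; add compounds in DMSO for 5 hr; run FRET substrate 2 hr RT; add CellTiter-Glo, wait 30 min, read luminescence.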

[14] = qHTS assay to identify small molecule antagonists of the retinoid-related orphan receptor gamma (ROR-gamma) signaling pathway - cell viability counter screen (AID 1159520)
Method in brief: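 Tet-on ROR gamma CHO cells were given compounds for 2 hr, then doxycycline hyclate at 1 uM final, and incubated 16 hr at 37 C. Viability was measured as ATP content by CellTiter-Glo luminescence.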

[15] = biological target: Nuclear receptor ROR-gamma (Homo sapiens) (UniProt P51449); assay: qHTS assay to identify small molecule antagonists of the retinoid-related orphan receptor gamma (ROR-gamma) signaling pathway (AID 1159521)
Method in brief: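 CHO Tet-on RORγ, RORE-luc reporter. Cpd 2 h pre-incubation, then dox hyclate 1 uM final, 16 h, 37 C/5% CO2. ONE-Glo luminescence; decrease = antagonist.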

[16] = qHTS assay to identify small molecule agonists of the AP-1 signaling pathway - cell viability counter screen (AID 1159525; calls by dose curve; also: nearly all actives have a fitted effect of over 55% in size)
Method in brief: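 Same-well cytotoxicity counter screen of the Tox21 10K library in ME-180 cells. The readout is ATP-dependent luminescence after 5 h compound treatment. Data are normalised to DMSO and tetra n-octyl ammonium bromide controls.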

[17] = qHTS assay to identify small molecule agonists of the AP-1 signaling pathway (AID 1159526; calls by dose curve; also: % is scaled to controls: 0 for no effect and ±100 for the full control effect)
[18] = qHTS assay to identify small molecule antagonists of the peroxisome proliferator-activated receptor delta (PPARd) signaling pathway - cell viability counter screen (AID 743213)
Method in brief: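 In this counter screen, HEK293H cells carrying a UAS-beta-lactamase reporter are co-treated with test compounds and 300 nM L165041 (final) for 17 h at 37 C; cell viability is quantified by CellTiter-Glo luminescence.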

[19] = biological target: Bile acid receptor (Homo sapiens) (UniProt Q96RI1); assay: qHTS assay to identify small molecule antagonists of the farnesoid-X-receptor (FXR) signaling pathway (AID 743217; active = well fitted inhibition curve with a large enough effect in the signal ratio in the repeat runs, not every such curve was filed as active; the % refers to the signal ratio; also: % is scaled to controls: 0 for no effect and ±100 for the full control effect)
Method in brief: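 Screen of the Tox21 10K library in quantitative HTS format using FXR-UAS-bla HEK 293T reporter cells. Agonist chenodeoxycholic acid, 50 uM final, added with compounds; 16 h incubation at 37 °C; beta-lactamase FRET fluorescence measured.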

[20] = biological target: Bile acid receptor (Homo sapiens) (UniProt Q96RI1); assay: qHTS assay to identify small molecule agonists of the farnesoid-X-receptor (FXR) signaling pathway (AID 743220; active = well fitted activation curve with a large enough effect in the signal ratio in the repeat runs, not every such curve was filed as active; the % refers to the signal ratio; also: % is scaled to controls: 0 for no effect and ±100 for the full control effect)
Method in brief: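 FXR-UAS-bla HEK 293T cells carrying a UAS-driven beta-lactamase reporter were plated for 5 h at 37C/5% CO2, then exposed to DMSO-dissolved Tox21 10K compounds for 16 h at 37C. A LiveBLAzer B/G FRET substrate was loaded for 2 h at room temperature before fluorescence reading.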

Chain of Vitamin D3 receptor (Homo sapiens) (P11473 whole entry, looked up): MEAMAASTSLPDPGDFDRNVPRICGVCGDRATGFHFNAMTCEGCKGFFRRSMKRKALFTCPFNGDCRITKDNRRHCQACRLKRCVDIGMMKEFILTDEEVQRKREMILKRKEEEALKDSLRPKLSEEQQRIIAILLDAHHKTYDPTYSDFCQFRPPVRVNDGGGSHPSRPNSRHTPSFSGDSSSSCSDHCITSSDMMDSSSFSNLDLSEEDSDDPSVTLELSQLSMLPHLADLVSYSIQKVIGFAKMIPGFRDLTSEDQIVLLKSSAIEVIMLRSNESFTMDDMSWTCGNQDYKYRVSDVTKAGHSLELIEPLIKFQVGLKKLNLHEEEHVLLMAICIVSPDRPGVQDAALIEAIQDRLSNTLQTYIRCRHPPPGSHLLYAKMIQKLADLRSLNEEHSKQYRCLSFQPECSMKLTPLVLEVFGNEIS
Chain of Peroxisome proliferator-activated receptor delta (Homo sapiens) (Q03181 whole entry, looked up): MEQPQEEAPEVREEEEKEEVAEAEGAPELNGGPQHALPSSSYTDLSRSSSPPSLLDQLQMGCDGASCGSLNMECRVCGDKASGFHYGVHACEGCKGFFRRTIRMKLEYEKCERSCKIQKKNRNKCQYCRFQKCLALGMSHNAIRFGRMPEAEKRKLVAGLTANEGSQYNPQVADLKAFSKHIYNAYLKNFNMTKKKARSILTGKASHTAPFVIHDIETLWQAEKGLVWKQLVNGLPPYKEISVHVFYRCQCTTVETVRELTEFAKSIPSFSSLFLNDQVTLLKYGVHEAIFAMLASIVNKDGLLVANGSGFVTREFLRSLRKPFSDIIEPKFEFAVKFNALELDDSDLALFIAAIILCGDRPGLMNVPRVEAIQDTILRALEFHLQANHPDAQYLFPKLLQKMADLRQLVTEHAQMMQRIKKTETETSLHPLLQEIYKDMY
Chain of Bile acid receptor (Homo sapiens) (Q96RI1 whole entry, looked up): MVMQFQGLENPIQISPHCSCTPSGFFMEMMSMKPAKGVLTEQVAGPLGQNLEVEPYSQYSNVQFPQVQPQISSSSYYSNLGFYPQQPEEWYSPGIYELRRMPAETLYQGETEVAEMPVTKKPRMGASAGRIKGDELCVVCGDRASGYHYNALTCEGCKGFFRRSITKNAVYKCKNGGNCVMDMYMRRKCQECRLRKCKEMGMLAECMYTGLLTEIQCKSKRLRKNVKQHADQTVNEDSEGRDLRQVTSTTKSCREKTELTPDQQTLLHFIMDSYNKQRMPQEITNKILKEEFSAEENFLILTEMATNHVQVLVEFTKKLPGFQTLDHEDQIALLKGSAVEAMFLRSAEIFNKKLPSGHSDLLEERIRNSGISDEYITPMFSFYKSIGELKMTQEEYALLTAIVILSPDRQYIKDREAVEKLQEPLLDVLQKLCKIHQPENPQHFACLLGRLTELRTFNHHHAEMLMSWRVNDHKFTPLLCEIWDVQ

C=CC[N+](C)(C)CC=C
inactive: outcome [1] | Potency [2] | outcome [3] | outcome [4] | outcome [5] | outcome [6] | outcome [7] | outcome [8] | outcome [9] | outcome [10] | outcome [11] | outcome [12] | Potency [13] | outcome [14] | Potency [15] | outcome [16] | Potency [17]

CN/C(=C\[N+](=O)[O-])NCCSCc1csc(CN(C)C)n1
inactive: outcome [1] | Potency [2] | outcome [3] | outcome [4] | outcome [5] | outcome [8] | outcome [9] | outcome [10] | outcome [11] | outcome [12] | Potency [13] | outcome [14] | Potency [15] | outcome [16] | Potency [17]

NCCN1CCNCC1
inactive: outcome [1] | Potency [2] | outcome [3] | outcome [4] | outcome [5] | outcome [6] | outcome [7] | outcome [8] | outcome [9] | outcome [10] | outcome [11] | outcome [12] | Potency [13] | outcome [14] | Potency [15] | outcome [16] | Potency [17]

OCc1ccccc1
inactive: outcome [1] | outcome [4] | outcome [5] | outcome [6] | outcome [7] | outcome [8] | outcome [9] | outcome [10] | outcome [11] | outcome [12] | Potency [13] | outcome [14] | Potency [15] | outcome [16] | Potency [17]

CC(CCO)CC(C)(C)C (stereo not drawn)
inactive: outcome [1] | outcome [4] | outcome [5] | outcome [6] | outcome [8] | outcome [9] | outcome [10] | outcome [11] | outcome [12] | Potency [13] | outcome [14] | Potency [15] | outcome [16] | Potency [17]

CC(C)(C#N)c1cc(Cn2cncn2)cc(C(C)(C)C#N)c1
inactive: outcome [1] | outcome [18] | outcome [19] | outcome [4] | outcome [20] | outcome [5] | outcome [6] | outcome [7] | outcome [8] | outcome [9] | outcome [10] | outcome [11] | outcome [12] | Potency [13] | outcome [14] | Potency [15] | outcome [16] | Potency [17]

CN1C(=O)CC[C@H]1c1cccnc1
inactive: outcome [1] | outcome [4] | outcome [5] | outcome [8] | outcome [9] | outcome [10] | outcome [11] | outcome [12] | Potency [13] | outcome [14] | Potency [15] | outcome [16] | Potency [17]

CCc1ccccc1CC
inactive: outcome [1] | viability change, negative = cytotoxic [4] 18.7% [at 13.2 µM] | outcome [5] | outcome [8] | viability change, negative = cytotoxic [9] 4.82% [at 15.1 µM] | outcome [10] | outcome [11] | outcome [12] | Potency [13] | outcome [14] | Potency [15] | outcome [16] | Potency [17]

CNC(=S)N(C)C
inactive: outcome [1] | outcome [18] | outcome [4] | outcome [5] | outcome [6] | outcome [7] | outcome [8] | outcome [9] | outcome [10] | outcome [11] | outcome [12] | Potency [13] | outcome [14] | Potency [15] | outcome [16] | Potency [17]

CN(C)CCOC(=O)COc1ccc(Cl)cc1
inactive: outcome [1] | Potency [2] | outcome [3] | outcome [4] | outcome [5] | outcome [6] | outcome [7] | outcome [8] | outcome [9] | outcome [10] | outcome [11] | outcome [12] | Potency [13] | outcome [14] | Potency [15] | outcome [16] | Potency [17]

CC1(C)CC(N)CC(C)(CN)C1 (stereo not drawn)
inactive: outcome [1] | Potency [2] | outcome [3] | outcome [4] | outcome [5] | outcome [8] | outcome [9] | outcome [10] | outcome [11] | outcome [12] | Potency [13] | outcome [14] | Potency [15] | outcome [16] | Potency [17]

COc1ccc(OC)cc1
inactive: outcome [1] | Potency [2] | outcome [3] | outcome [4] | outcome [5] | outcome [6] | outcome [7] | outcome [8] | outcome [9] | outcome [10] | outcome [11] | outcome [12] | Potency [13] | outcome [14] | Potency [15] | outcome [16] | Potency [17]

CC1(C)OC[C@@H]2O[C@@]3(C(=O)O)OC(C)(C)O[C@H]3[C@@H]2O1
inactive: outcome [1] | outcome [18] | outcome [4] | outcome [5] | outcome [6] | outcome [7] | outcome [8] | outcome [9] | outcome [10] | outcome [11] | outcome [12] | Potency [13] | outcome [14] | Potency [15] | outcome [16] | Potency [17]
